The record followed here is ChEMBL document CHEMBL3433997, “St. Jude Leishmania screening dataset” (2016).

Format in all cases: functional
Test [1] deals with Solute carrier family 2, facilitated glucose transporter member 1 (Homo sapiens) (UniProt P11166). Put plainly: ST_JUDE_LEISH: Cytotoxicity at 2uM final concentration against transgenic Leishmania Mexicana promastigotes LmGLUT1 that are glucose transport deficient and complemented with the human glucose transporter GLUT1. Activity is measured by DNA content using SYBR green in vitro.
Chain of Solute carrier family 2, facilitated glucose transporter member 1 (Homo sapiens) (P11166 whole entry): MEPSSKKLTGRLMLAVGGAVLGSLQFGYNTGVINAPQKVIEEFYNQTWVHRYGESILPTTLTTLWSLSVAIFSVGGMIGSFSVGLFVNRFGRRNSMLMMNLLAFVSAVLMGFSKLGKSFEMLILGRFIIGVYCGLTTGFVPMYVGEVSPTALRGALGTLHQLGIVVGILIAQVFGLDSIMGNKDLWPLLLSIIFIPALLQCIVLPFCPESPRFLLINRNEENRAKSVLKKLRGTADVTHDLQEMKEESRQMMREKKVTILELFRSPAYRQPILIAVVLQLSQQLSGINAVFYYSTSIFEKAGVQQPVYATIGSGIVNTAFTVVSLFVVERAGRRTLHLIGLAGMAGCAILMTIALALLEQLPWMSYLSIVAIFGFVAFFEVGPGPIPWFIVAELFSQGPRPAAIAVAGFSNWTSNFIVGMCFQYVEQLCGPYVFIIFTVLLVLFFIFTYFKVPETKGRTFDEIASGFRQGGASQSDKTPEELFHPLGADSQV

Test [2] addresses Hexose transporter 1 (Plasmodium falciparum) (UniProt O97467). Put plainly: ST_JUDE_LEISH: Cytotoxicity at 2uM final concentration against transgenic Leishmania Mexicana promastigotes LmPfHT that are glucose transport deficient and complemented with the Plasmodium falciparum hexose transporter. Activity is measured by DNA content using SYBR green in vitro.
Test [3] concerns the target Glucose transporter (Leishmania mexicana) (UniProt O61059). In words: ST_JUDE_LEISH: Cytotoxicity at 2uM final concentration against transgenic Leishmania Mexicana promastigotes LmGT2 that are glucose transport deficient and complemented with the L. Mexicana glucose transporter 2. Activity is measured by DNA content using SYBR green in vitro.

For orientation: inhibition means the drop in the measured response relative to a control, in per cent. For the molecule `COc1cccc(CNC(=O)NC2CCN(c3ccnc(Nc4ccc(F)cc4)n3)C2)c1` (stereo unspecified), the results for the inhibition in test [1], in test [2] and in test [3] were -1.2%, -0.35% and -1.51%, respectively.
For `O=C(Nc1cccc(C(F)(F)F)c1)c1cc([N+](=O)[O-])cc2cn[nH]c12`, in that order: 6.35%, 5.74% and 1.24%.
For `CCOC(=O)c1nc(-c2ccccc2)[nH]c1-n1nc(C)cc1C`, in that order: 1.44%, 0.92% and 0.66%.
For `O=C(NC1CCCCC1)N(Cc1cccc(-c2ccc(CNC3CCCC3)cc2)c1)C1CCN(Cc2ccccc2)CC1`, in that order: 16%, 14.6% and 9.9%.
With `CNCCNCc1ccc(-c2ccc(-c3nc4cc(F)ccc4[nH]3)s2)cc1`, the inhibition in test [1] amounted to 9.52%; in test [2], 7.79%; in test [3], 8.77%.
For the molecule `FC(F)(F)c1ccc2[nH]c(-c3cccc(-c4ccc(CNCC5CCCO5)cc4)c3)nc2c1` (stereo unspecified), the inhibition in test [1] worked out at 11.3%; in test [2], 8.39%; in test [3] it was 6.46%.
Take `CCCCCN1CCCC(NS(=O)(=O)c2ccc(C(=O)Nc3ccc(C(F)(F)F)cc3)cc2)C1` (stereo unspecified): the values for the inhibition in test [1], in test [2] and in test [3] were 6.19%, 4.12% and 1.89%, respectively.
For `CCNc1cc(C(=O)N[C@@H](Cc2ccccc2)[C@H](O)CN[C@@H](C)c2cccc(OC)c2)cc(N2CCCC2=O)c1`, in that order: 3.36%, 2.81% and 3.09%.
For `Cc1cc(CN2CCCN(c3ccc4c(c3)CCN(Cc3ccc(-c5ncc[nH]5)cc3)CC4)CC2)n(C)n1`, in that order: -0.3%, -1.47% and -3.2%.
For `CCOc1ccc(Br)cc1/C=C/C(=O)Nc1ccc(C2CCN(C)CC2)cc1`, in that order: 9.52%, 7.2% and 5.47%.
In the case of `CN(C)CCNC(=O)c1ccc(-c2cnc3ccc(NCc4ccc(Cl)c(Cl)c4)nn23)cc1`, the inhibition was -1.43% in test [1], -1.29% in test [2] and 11.1% in test [3].
For `Cc1nc2c(s1)c(=O)cc(CCc1cccc(F)c1F)n2CC(=O)N(Cc1ccc(-c2ccc(C(F)(F)F)cc2)cc1)C1CCN(C(C)C)CC1`, in that order: 1.07%, 0.83% and 1.78%.
